# tim23-1 inh: growth inhibitors of tim23-1 mutant yeast; S. cerevisiae tim23-1 growth, BacTiter-Glo luminescence, 24 h; inhibition, % at 20 µM; 1.3% of 330,000 active;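 active = growth inhibition of the mutant yeast at or above 50%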;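 note: temperature-sensitive mutant grown at 25 °C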
# TIM10 inh: inhibits growth of TIM10 yeast strain. inhibition, % at 10 µM. 1.4% of 330,000 active. S. cerevisiae TIM10 strain growth, BacTiter-Glo luminescence, 24 h. AID 463195;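 active = inhibition of 40% or more at the single tested concentration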;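 note: wild-type TIM10 isogenic control strain grown at permissive 25 °C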
# tim10-1 inh: inhibits growth of tim10-1 mutant yeast | inhibition, % at 20 µM | AID 463190 | 2.2% of 330,000 active | S. cerevisiae tim10-1 ts strain growth, BacTiter-Glo, 24 h;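 active = inhibition of at least 40%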;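 note: mutant grown at 25 °C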
# NLRP3 yeast inh: inhibitors of NALP3 inflammasome in yeast; AID 2825; Yeast reconstituted NLRP3/ASC/caspase-1, beta-gal luminescence, 24 h; inhibition, % at 10 µM; 0.39% of 330,000 active;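 active = inhibition of 50% or more; inactive = inhibition below 50%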
# NALP1 yeast inh: blocks the NALP1 inflammasome reconstituted in yeast | AID 2071 | inhibition, % at 10 µM | 0.61% of 280,000 active | S. cerevisiae NALP1/ASC/caspase-1 growth, X-gal OD620, 72 h; in the data active = inhibition mostly above about 24%, no sharp cut-off; inactive = mostly below about 32%
# tim10-1 conf: tim10-1 yeast growth inhibition, confirmed; AID 463213; 56% of 7,400 active; S. cerevisiae tim10-1 ts strain growth, BacTiter-Glo, 24 h; shares compounds with tim10-1 inh; inhibition, % at 20 µM;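 active = inhibition of yeast growth at or above a set limit in either of two repeat tests at 20 µM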;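 note: tim10-1 mutant grown at permissive 25 °C to find synthetic lethal compounds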
# tim10 confirm: confirmation of TIM10 yeast growth inhibitors. 63% of 4,600 active. S. cerevisiae tim10 strain growth, BacTiter-Glo luminescence, 24 h. shares compounds with TIM10 inh. inhibition, % at 10 µM. AID 463215;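 active = inhibition of yeast growth at or above a set limit in either of two replicates at 10 µM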; note: this counterscreen used the strain with wild-type TIM10
# tim23-1 conf: confirmation of tim23-1 mutant yeast growth inhibitors; 83% of 4,400 active; S. cerevisiae tim23-1 growth, BacTiter-Glo luminescence, 24 h; shares compounds with tim23-1 inh; inhibition, % at 20 µM;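 active = inhibition above about 39% in either of two replicate wells at 20 µM, limit read from the data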;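 note: temperature-sensitive tim23-1 mutant grown at 25 °C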
# Numbers stand for hits; i = inactive; nt = no result shown. Most compounds without a hit are left out; they make up all but 4.1% or so of the library.
SMILES,tim23-1 inh,TIM10 inh,tim10-1 inh,NLRP3 yeast inh,NALP1 yeast inh,tim10-1 conf,tim10 confirm,others
CC(C)(O)[C@H]1O[C@H]2CC[C@@]3(C)[C@@](O)(CC[C@H]4Cc5c([nH]c6ccccc56)[C@@]43C)C2=CC1=O,i,i,47,i,i,41,nt,
N=C(N)c1c(O)n(C2CCCCC2)c(=O)n(C2CCCCC2)c1=O,66,i,54,i,i,33,nt,tim23-1 conf=52
CCN(CC)C(=O)c1ccc(NC(=O)Nc2ccccc2F)cc1,66,42,56,i,i,68,40,tim23-1 conf=64
Cc1c(C(=O)C(=O)N2CCC3(CC2)OCCO3)c2ccccc2n1C,i,i,i,i,i,nt,nt,
C[C@]12CCC3C(CC[C@H]4C[C@H](O)CC[C@]34C)C1[C@@H](O)C[C@@H]2O (stereo partly specified),i,i,i,i,nt,nt,nt,
CC(=O)[C@H]1CCC2C3CC[C@H]4C[C@@H](O)CC[C@]4(C)C3CC[C@@]21C (stereo partly specified),i,i,i,i,nt,nt,nt,
O=C(c1ccc2c(c1)ncn2-c1ccc(F)cc1F)N1CCC2(CC1)OCCO2,i,i,i,i,i,nt,nt,
Cc1ccc(-c2cc(-c3ccc(C)cc3)[n+](-c3ccc(C(=O)[O-])cc3)c(-c3ccc(C)cc3)c2)cc1,i,i,i,i,nt,nt,nt,
O=C(c1ccc2c(c1)N(Cc1ccc(F)cc1)CCS2)N1CCC2(CC1)OCCO2,i,i,40,i,i,i,nt,
CCCCn1c(O)c(C(=O)/C=C/c2c[nH]c3ccccc23)c(=O)[nH]c1=O,i,i,i,i,nt,nt,nt,
BrCC1C[n+]2c(SCc3ccccc3)nc3sc4c(c3c2O1)CCCC4 (stereo unspecified),i,i,i,i,i,nt,nt,
CC(C)C(=O)c1cn(Cc2ccc(C#N)cc2)c2ccccc12,i,41,i,i,i,nt,i,
Cc1ccc(CN2CCSc3ccc(C(=O)N4CCC5(CC4)OCCO5)cc32)cc1,i,i,46,i,i,i,nt,
c1ccc(-c2[nH]c(-c3ccccc3)[n+](CC3CO3)c2-c2ccccc2)cc1 (stereo unspecified),55,48,49,i,i,34,i,tim23-1 conf=50
O=C(COC(=O)Cc1ccccc1)NNC(=O)c1ccc([N+](=O)[O-])cc1,i,i,i,i,nt,nt,nt,
O=P(O)(Oc1ccccc1)OC(c1ccccc1)C(F)(F)C(F)(F)F (stereo unspecified),i,i,i,i,i,nt,nt,
O=C(Nc1cccc(C(F)(F)F)c1)c1cccn(Cc2ccc3c(c2)OC(F)(F)O3)c1=O,i,44,49,i,i,i,35,
O=C(N/N=C/c1c(O)n(C2CCCCC2)c(=S)[nH]c1=O)c1ccccc1O,i,i,53,i,i,i,nt,
COc1ccc(C(c2ccc(OC)cc2)C(Cl)(Cl)Cl)cc1,i,i,i,i,nt,nt,nt,
CCC1=CCN(CCc2c(C)[nH]c3ccccc23)CC1,i,i,i,i,nt,nt,nt,
O=c1c(C=NCc2cccs2)c(O)n(C2CCCCC2)c(=O)n1C1CCCCC1,i,i,i,i,i,nt,nt,
C[C@@H]1CC[C@@]2(NC1)O[C@H]1C[C@H]3[C@@H]4CC=C5C[C@@H](O)CC[C@]5(C)[C@H]4CC[C@]3(C)[C@H]1[C@@H]2C,54,49,51,i,36,i,51,tim23-1 conf=68
CCOP(=O)(OCC)/C(C#N)=C/c1ccc(Br)cc1,69,51,45,i,i,39,52,tim23-1 conf=56
Cc1[nH]n(-c2ccccc2)c(=O)c1C(c1ccc([N+](=O)[O-])cc1)c1c(C)[nH]n(-c2ccccc2)c1=O,i,46,56,i,i,44,33,
O=C(OCC(=O)c1ccc([N+](=O)[O-])cc1)/C(=C/c1ccc(Cl)cc1)NC(=O)c1ccccc1,i,45,i,i,i,nt,i,
SMILES,tim23-1 inh,TIM10 inh,tim10-1 inh,NLRP3 yeast inh,NALP1 yeast inh,tim10-1 conf,tim10 confirm,others
O=c1c2ccccc2nc(/C=C/c2ccc([N+](=O)[O-])o2)n1-c1ccc(O)cc1,i,i,i,i,i,nt,nt,
CN(C)C(=O)Oc1ccc2oc(=O)cc(-c3cc4ccccc4o3)c2c1,i,i,i,i,i,i,nt,
O=C1NC(=O)N(c2ccccc2)C(=O)/C1=C\c1ccc([N+](=O)[O-])s1,68,85,66,i,nt,76,i,tim23-1 conf=76
O=C1N[C@H](Cc2ccccc2)C(=O)N2[C@@H]3[C@H](C[C@@H]12)c1ccccc1N3OOSc1ccccc1,i,41,i,i,nt,nt,i,
Cc1cccc(-n2c(/C=C/c3ccc([N+](=O)[O-])o3)nc3ccccc3c2=O)c1,i,47,57,i,i,51,i,
CC(C)Oc1cc(-n2c(=S)[nH]c3ccccc3c2=O)c(Cl)cc1Cl,53,45,45,i,i,i,42,tim23-1 conf=52
CCN(CCNc1ccc([N+](=O)[O-])c2cccnc12)S(=O)(=O)c1ccccc1,i,i,i,i,i,nt,nt,
Nc1c(C(=O)OCc2ccccc2)c2nc3ccccc3nc2n1Cc1cccs1,i,i,45,i,i,i,nt,
CN(C)C1(c2nnnn2CCOC(=O)Nc2ccc(Cl)cc2)CCCCC1,i,i,41,i,i,37,nt,
Cc1ccc(-c2cc(-c3ccccc3)cc(-c3ccccc3)[n+]2-c2ccccc2)cc1,i,41,i,i,nt,nt,35,
COc1ccc(OC)c(N2C(=O)NC(=O)/C(=C\c3ccc([N+](=O)[O-])s3)C2=O)c1,52,84,69,i,i,73,40,tim23-1 conf=72
CCc1ccccc1NC(=O)N1C[C@H]2C[C@@H](C1)c1cccc(=O)n1C2,i,i,i,i,i,nt,nt,
CN1C(=O)NC(=O)/C(=C/c2ccc([N+](=O)[O-])s2)C1=O,71,90,74,i,nt,67,44,tim23-1 conf=80
CC1=C2[C@@H]3OC(=O)[C@H](C)C3CC[C@@]2(C)C=CC1=O (stereo partly specified),i,i,i,i,i,nt,nt,
CN1C(=O)NC(=O)/C(=C/c2ccc([N+](=O)[O-])o2)C1=O,i,i,i,i,i,nt,nt,
Clc1cc(Cl)c(-c2cc(Cl)c(Cl)cc2Cl)cc1Cl,i,i,i,i,nt,nt,nt,
CCOC(=O)c1cncn1[C@H](C)c1ccccc1,i,i,i,i,i,nt,nt,
Cc1ccc2cc(CNCCc3ccccc3C)c(=O)[nH]c2c1,i,i,i,i,i,nt,nt,
O=C1CN=C(c2ccccc2)c2cc(Br)ccc2N1Cc1cc(=O)n2ccccc2n1,i,i,41,i,i,i,nt,
O=[N+]([O-])NC1=NCCN1Cc1ccc(Cl)nc1,i,i,i,i,i,nt,nt,
O=C(O)c1ccccc1-c1ccc(C=C2C(=O)N(c3ccccc3)C(=S)N(c3ccccc3)C2=O)o1,i,i,43,i,i,39,nt,

# Screens as filed in PubChem.
